Compound activity deposited in PubChem by The Scripps Research Institute Molecular Screening Center.
FBW7 activator: human FBW7 E3 ligase activation, primary screen. Q969H0. AlphaScreen FBW7–phospho-cyclin E peptide binding, activator screen. normalized activity (activation), % at 26.1 µM. 650,000 compounds, 0.13% hits; in the data active means normalized activity above about 1.9%;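 further: purified mutant Fbw7 with reduced substrate affinity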
GPR151 ag: human GPR151 activation. Q8TDV0. PathHunter beta-arrestin GPR151 cells, luminescence. activation, % at 11.2 µM. 650,000 compounds, 1% hits; in the data active means activation above about 4.9%;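 further: 0% = median of compound wells and 100% = cells with positive control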
Target sequence (Q8TDV0 whole entry, looked up): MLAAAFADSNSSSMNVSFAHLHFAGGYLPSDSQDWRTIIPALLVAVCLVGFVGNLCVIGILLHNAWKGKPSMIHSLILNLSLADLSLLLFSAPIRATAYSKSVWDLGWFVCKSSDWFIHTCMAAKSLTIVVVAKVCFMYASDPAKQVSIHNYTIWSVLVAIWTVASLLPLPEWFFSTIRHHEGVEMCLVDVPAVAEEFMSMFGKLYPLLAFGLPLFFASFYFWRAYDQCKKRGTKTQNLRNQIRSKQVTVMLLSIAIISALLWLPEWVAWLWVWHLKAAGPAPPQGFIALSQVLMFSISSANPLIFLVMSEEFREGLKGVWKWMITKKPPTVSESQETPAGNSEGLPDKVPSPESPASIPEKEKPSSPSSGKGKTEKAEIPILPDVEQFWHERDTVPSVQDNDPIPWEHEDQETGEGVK
MITF primary: inhibitors of human MITF; 650,000 compounds, 0.91% hits; AlphaScreen MITF homodimerization, bead proximity signal; O75030; inhibition, % at 2.6 µM; AID 1259374; in the data active means inhibition above about 50%;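 further: 0% = vehicle wells with protein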
TEAD-YAP block: TEAD-YAP interaction inhibition | HEK-TIYL cells, TEAD-Gal4/YAP UAS-luciferase luminescence | inhibition, % at 9.12 µM | 640,000 compounds, 1.4% hits; in the data active means inhibition above about 32%;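 further: 0% = median of test compound wells and 100% = reference inhibitor wells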
The depositor's hits bear a star; nt = no result shown. Rows were chosen to be rich in hits. Some 3.5% of all compounds tested hit in one or more screens of this group.

SMILES | FBW7 activator | GPR151 ag | MITF primary | TEAD-YAP block
CN1/C(=C\C(=O)COC(=O)COc2ccccc2)C(C)(C)c2ccccc21 | 0.0 | -1.0 | 10.5 | -3.7
c1cncc(CNc2nc(Nc3ccc4ncccc4c3)nc3c2ncn3-c2ccsc2)c1 | -0.1 | -1.5 | 3.2 | 33.2*
CCOC(=O)N1CCN(S(=O)(=O)c2ccc(C(=O)Nc3ccc(C(C)=O)cc3)cc2)CC1 | -0.1 | 1.2 | -3.8 | -11.3
CN(CCc1ccccc1)C1CCCN(S(=O)(=O)c2ccc3c(c2)OCCO3)C1 (stereo not given) | 0.7 | 0.6 | 17.6 | -7.2
c1cncc(CNc2nc(Nc3nccc4ccccc34)nc3c2ncn3-c2ccsc2)c1 | -0.1 | 0.1 | 33.2 | 58.9*
O=c1nc(N/N=C/c2c[nH]c3ccccc23)cn[nH]1 | -0.5 | -4.6 | -7.4 | 58.4*
COc1cc(Nc2cccc(C(=O)NCCc3ccc(O)cc3)n2)cc(OC)c1OC | 0.0 | 0.9 | 13.0 | 34.9*
CCCCCN1/C(=C\C=C\c2n(CCCC)c3cc(Cl)c(Cl)cc3[n+]2CCCCC)N(CCCC)c2cc(Cl)c(Cl)cc21 | 0.2 | -0.9 | 16.9 | 43.9*
CCSc1nc2c(c(=O)[nH]c(=O)n2C)n1CCc1ccc(OC)cc1 | 0.1 | 0.0 | -11.9 | 42.6*
Cc1ccc(Cl)cc1NC(=O)C(C)n1c2ccccc2c2nc(=O)cc(C)n21 (stereo not given) | 0.0 | -0.5 | 7.2 | 0.1
CC1=CC2=NC(=O)/C(=C\c3cc(C)n(-c4cccc(F)c4)c3C)C(=N)N2O1 | 0.2 | -0.4 | -1.9 | 6.9
Cc1ccc(/C=C(\C#N)c2nc(-c3cc4cc(Br)ccc4oc3=O)cs2)cc1 | 0.1 | -0.8 | 5.7 | -1.8
O=C(O)CCN(CCC(=O)O)c1nnc(-c2ccccc2)s1 | 0.0 | -0.8 | 5.2 | 8.0
COc1ccc(NC(=O)c2ccccc2C(F)(F)F)cc1 | 0.0 | -1.1 | 11.6 | -11.6
CCOC(=O)c1[nH]c(C)c(C(=O)Nc2ccc(OC)cc2OC)c1C | 0.0 | 1.5 | 5.6 | 44.3*
Cc1ccc(NC(=O)COc2ccc(Cl)cc2Cl)nc1 | 0.8 | -2.9 | 4.2 | 69.9*
CCS(=O)(=O)c1ncc(Cl)c(C(=O)Nc2ccc(Cl)cc2)n1 | -0.1 | -2.4 | -5.3 | 28.4
c1ccc(-c2nnc(-c3ccccc3)o2)cc1 | -0.1 | -7.4 | 2.1 | -34.4
COc1ccccc1C(NC(=O)c1cnccn1)c1nccn1C (stereo not given) | 0.6 | 0.2 | 10.2 | 1.3
CC1CCCN(C2=NC(=O)/C(=C/c3ccc(O)cc3)S2)C1 (stereo not given) | 0.1 | -1.4 | 10.6 | 48.6*
Cc1ccc(-c2c[n+]3c(n2-c2ccccc2)SCC3)cc1 | -0.1 | 1.3 | -12.2 | 55.7*
c1ccc(-n2cnc3c(Nc4ccc5c(c4)OCO5)nc(Nc4ccc(-n5ccnc5)cc4)nc32)cc1 | 0.0 | 1.0 | 18.0 | 42.9*
Cc1cc2c(c(=O)[nH]1)C(=O)O/C2=C\c1cccs1 | -0.2 | -0.6 | -1.8 | -8.4
COc1ccccc1/C=C(/C(=O)OCC(N)=O)c1ccccc1 | 0.1 | 0.5 | -0.9 | 7.2
COCCNC(=O)/C(C#N)=C/c1ccc(-c2cc(Cl)ccc2Cl)o1 | -0.1 | -0.5 | -6.4 | -2.5
SMILES | FBW7 activator | GPR151 ag | MITF primary | TEAD-YAP block
Cc1nn(C)c(C)c1NS(=O)(=O)c1ccc(C(C)(C)C)cc1 | -0.1 | -0.1 | -10.2 | 55.0*
COC(=O)/C=C\C(=O)Nc1ccc(Br)c(C)c1 | 0.1 | 1.0 | -2.5 | 47.2*
Cc1cc(C(=O)CSc2nnc(-c3cccs3)o2)c(C)n1CC1CCCO1 (stereo not given) | 0.1 | 1.6 | 18.3 | -18.4
O=C(O)c1ccc(S(=O)(=O)c2ccc(C(=O)O)cc2)cc1 | 0.4 | -1.4 | -1.4 | -7.1
O=C1C2C3CCC(O3)C2C(=O)N1c1cccc([N+](=O)[O-])c1 (stereo not given) | -0.1 | 0.7 | -8.0 | 0.3
CCOc1ccc(OCC)c(S(=O)(=O)N2CCN(c3ccc(F)cc3)CC2)c1 | 0.1 | -0.5 | 17.5 | 5.5
COc1ccc2[nH]c3nc4cc(C)c(C)cc4nc3c2c1 | -0.1 | 0.3 | -3.4 | 42.7*
N#CC1=C(N)Oc2c(ccc3cccnc23)C1c1cccc([N+](=O)[O-])c1 (stereo not given) | -0.4 | 0.8 | 8.8 | 48.6*
CCCOCCOC(=O)C1=C(C)NC(=O)CC1c1c(F)cccc1Cl (stereo not given) | 0.8 | -1.5 | 19.5 | 5.1
COc1ccc(CCNc2c(C)c(C)nc3ncnn23)cc1 | 0.2 | 0.8 | -1.7 | 60.5*
COc1ccc(-c2noc(CN(Cc3c(C)nn(C)c3C)C(C)C)n2)c(OC)c1OC | 0.0 | 0.1 | -0.2 | 58.9*
CCC(=O)Oc1ccc(-c2cnc3ccccc3n2)cc1 | -0.1 | -7.7 | 9.1 | 41.2*
O=C(COc1ccccc1)N1CCN=C1SCc1ccc([N+](=O)[O-])cc1 | 0.2 | -1.4 | 2.8 | 14.2
COc1ccccc1/C=C1\N=C(c2ccc(Cl)c([N+](=O)[O-])c2)NC1=O | -0.1 | -0.6 | -19.8 | 0.8
O=C(NCCn1cc(SCC(=O)N2CCCCCC2)c2ccccc21)c1c(F)cccc1F | -0.6 | 2.7 | 7.2 | 34.2*
CC(CCc1ccccc1)NCc1ccc(C(=O)O)s1 (stereo not given) | 0.0 | -1.0 | 10.5 | 2.3
COc1cc(/C=C2\C(=O)ON=C2C)ccc1OCCc1ccccc1 | 0.1 | -5.9 | 43.5 | 38.1*
CCN(CC)c1ccc2cc(S(=O)(=O)c3ccc(F)cc3)c(=O)oc2c1 | 2.1* | -1.1 | -31.9 | -17.1
CC1(C)CC(=O)C2=C(C1)OC(N)=C(C#N)C2c1cccc(Br)c1 (stereo not given) | -0.1 | 0.9 | 2.6 | -12.9
OCc1ccc(-c2cnc3ccc(NCc4ccc(F)cc4)nn23)cc1 | 0.0 | -0.8 | 7.3 | 25.1
c1ccc(-c2cn3nc(-c4ccccc4)sc3n2)cc1 | 0.2 | -0.7 | 5.9 | 44.2*
NC(Cn1ccc(=O)n(Cc2ccccc2C(=O)O)c1=O)C(=O)O (stereo not given) | 0.0 | 3.6 | 17.3 | nt
CNC(=O)C(=O)NCCC1CCCCN1S(=O)(=O)c1ccc(C)cc1 (stereo not given) | 0.0 | 1.0 | 3.1 | 1.5
C=CCn1c(SCC(=O)c2ccc(Cl)s2)nnc1-c1ccncc1 | 0.0 | 0.8 | -2.4 | 2.9
COc1ccc(C2=NN(C(=O)c3cc(OC)c(OC)c(OC)c3)C(c3ccccc3F)C2)cc1OC (stereo not given) | 0.3 | 0.2 | 8.4 | 42.3*
SMILES | FBW7 activator | GPR151 ag | MITF primary | TEAD-YAP block
O=C(CSc1cccc2cccnc12)N/N=C/c1c(O)ccc2ccccc12 | -0.3 | 0.1 | 12.1 | 34.3*
COc1ccccc1-c1cnc2ccc(NCc3cccs3)nn12 | 1.9* | -0.4 | -5.8 | -10.6
CC(C)(C)OC(=O)N/N=C/c1ccc(Br)cc1 | -0.1 | -1.0 | -3.2 | -63.1
COCCOC(=O)C1=C(C)NC2=C(C(=O)CC(c3cccs3)C2)C1c1ccccc1F (stereo not given) | 0.3 | -0.8 | 8.1 | 15.2
COC(=O)Cn1c(C(=O)OC)ccc1-c1ccco1 | -0.1 | 0.9 | 2.6 | -1.9
CC1=CC2=NC(=O)/C(=C\c3cc(C)n(-c4ccc(Cl)cc4)c3C)C(=N)N2O1 | 0.2 | 0.1 | 3.5 | 13.0
O=C1C2C3CCC(O3)C2C(=O)N1c1ccc2nc3ccccc3cc2c1 (stereo not given) | 0.0 | -4.5 | -1.5 | 80.4*
O=c1c(-c2cnn(-c3ccccc3)c2)coc2c(O)c(O)ccc12 | -0.1 | -0.1 | 7.2 | -77.4
